# Assay results from PubChem BioAssay AID2061166 (Soto Lab, Mitchell Center for Alzheimers Disease and …, 2025).
# A number with no mark means an inactive call. The source made the active and inactive calls.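 How the source made its calls: active means mean tau seeding fluorescence area under 1% of vehicle, meaning inhibition above a set limit; inactive means the rest.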
# Molecular target: Microtubule-associated protein tau (Homo sapiens) (UniProt P10636)
# Test: inhibitors of seeded tau aggregation, primary screen, biochemical, seed amplification, ThT fluorescence (AID 2061166)
# Conditions: Recombinant tau seeded by AD brain, ThT fluorescence AUC; at 100 µM; active compounds read high
# Microtubule-associated protein tau (Homo sapiens), sequence (P10636 whole entry, looked up): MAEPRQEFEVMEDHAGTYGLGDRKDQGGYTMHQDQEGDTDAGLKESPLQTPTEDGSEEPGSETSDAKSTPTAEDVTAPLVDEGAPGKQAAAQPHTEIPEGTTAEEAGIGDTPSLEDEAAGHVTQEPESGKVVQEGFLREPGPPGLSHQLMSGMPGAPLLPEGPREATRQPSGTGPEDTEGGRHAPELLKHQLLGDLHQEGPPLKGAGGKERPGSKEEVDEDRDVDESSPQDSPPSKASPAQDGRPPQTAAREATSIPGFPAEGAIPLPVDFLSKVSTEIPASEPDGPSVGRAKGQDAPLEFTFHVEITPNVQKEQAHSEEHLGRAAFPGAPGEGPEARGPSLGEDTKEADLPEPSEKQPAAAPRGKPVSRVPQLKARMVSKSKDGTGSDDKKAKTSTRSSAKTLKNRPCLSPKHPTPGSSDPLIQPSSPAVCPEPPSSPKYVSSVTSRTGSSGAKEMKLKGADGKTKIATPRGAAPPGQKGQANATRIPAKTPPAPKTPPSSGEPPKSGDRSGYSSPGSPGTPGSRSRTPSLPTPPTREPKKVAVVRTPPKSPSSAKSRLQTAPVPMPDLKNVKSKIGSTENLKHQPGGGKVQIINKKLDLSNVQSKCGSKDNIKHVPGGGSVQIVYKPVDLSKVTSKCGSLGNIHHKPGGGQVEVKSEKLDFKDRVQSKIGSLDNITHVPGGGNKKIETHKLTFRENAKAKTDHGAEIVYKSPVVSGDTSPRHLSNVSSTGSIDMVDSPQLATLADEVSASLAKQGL
row,Compound,inhibition
1,Cc1ccsc1C(=CCCN1CCCC(C(=O)O)C1)c1sccc1C (configuration not stated),3.27%
2,CC(C)(C)c1cc(C(C)(C)C)c(NC(=O)c2c[nH]c3ccccc3c2=O)cc1O,-88.7%
3,CC(C)(Sc1cc(C(C)(C)C)c(O)c(C(C)(C)C)c1)Sc1cc(C(C)(C)C)c(O)c(C(C)(C)C)c1,23%
4,CC(=O)OCC(=O)C1(O)C(C)CC2C3CCC4=CC(=O)C=CC4(C)C3(F)C(O)CC21C (configuration not stated),46.2%
5,CCC(C(=O)O)c1ccc(N2Cc3ccccc3C2=O)cc1 (configuration not stated),26.9%
6,CCc1cc2c(cc1N1CCC(N3CCOCC3)CC1)C(C)(C)c1[nH]c3cc(C#N)ccc3c1C2=O,-7.3%
7,Cc1cc(=O)n(-c2ccccc2)n1C,8.96%
8,Cc1c(C(=O)NN2CCCCC2)nn(-c2ccc(Cl)cc2Cl)c1-c1ccc(Cl)cc1,50.7%
9,CC1=NN(c2ccccc2)C(=O)C1,48.4%
10,Nc1ccc(S(=O)(=O)c2ccc(N)cc2)cc1,26.5%
11,CCc1c2c(nc3ccc(OC(=O)N4CCC(N5CCCCC5)CC4)cc13)-c1cc3c(c(=O)n1C2)COC(=O)C3(O)CC (configuration not stated),46.1%
12,NS(=O)(=O)Cc1noc2ccccc12,18.2%
13,CC(=O)Oc1ccccc1C(=O)O,2.58%
14,CC12CC3(O)OC(O1)C1(COC(=O)c4ccccc4)C3CC21OC1OC(CO)C(O)C(O)C1O (configuration not stated),-50%
15,COc1cc(C(=O)NCc2ccc(OCCN(C)C)cc2)cc(OC)c1OC,10.7%
16,Cc1ncc(CO)c(CO)c1O (tested in a mixture with another compound),21.6%

row,Compound,inhibition
1,O=c1cc(-c2ccccc2)oc2cc(O)c(O)c(O)c12,97.6%
2,C#Cc1cccc(Nc2ncnc3cc(OCCOC)c(OCCOC)cc23)c1,-11.4%
3,C[N+](C)=c1ccc2nc3ccc(N)cc3sc-2c1,100% (active)
4,CCC(=O)NCCC1CCc2ccc3c(c21)CCO3 (configuration not stated),-20.8%
5,CNC(=O)c1cc(Oc2ccc(NC(=O)Nc3ccc(Cl)c(C(F)(F)F)c3)cc2)ccn1,-11%
6,OCCOCCN1CCN(C2=Nc3ccccc3Sc3ccccc32)CC1,22.2%
7,C#CCNC1CCc2ccccc21 (configuration not stated),-62.3%
8,COC1CC2CCC(C)C(O)(O2)C(=O)C(=O)N2CCCCC2C(=O)OC(C(C)CC2CCC(OCCO)C(OC)C2)CC(=O)C(C)/C=C(\C)C(O)C(OC)C(=O)C(C)CC(C)/C=C/C=C/C=C/1C (configuration not stated),19.2%
9,CCN(CC)CC#CCOC(=O)C(O)(c1ccccc1)C1CCCCC1 (configuration not stated),-0.433%
10,CCOc1nc2cccc(C(=O)O)c2n1Cc1ccc(-c2ccccc2-c2nn[nH]n2)cc1,36.2%
11,O=c1c(O)c(-c2cc(O)c(O)c(O)c2)oc2cc(O)cc(O)c12,95.3%
12,O=C(c1cc(O)c(O)c(O)c1)c1ccc(O)c(O)c1O,97.9%
13,COC1CC2CCC(C)C(O)(O2)C(=O)C(=O)N2CCCCC2C(=O)OC(C(C)CC2CCC(O)C(OC)C2)CC(=O)C(C)/C=C(\C)C(O)C(OC)C(=O)C(C)CC(C)/C=C/C=C/C=C/1C (configuration not stated),14%
14,CCCOC(C(=O)OC1CCN(C)CC1)(c1ccccc1)c1ccccc1,26.4%
15,CCN(CC)C(=S)SSC(=S)N(CC)CC,-17.5%
16,O=C(CCCN1CCC(O)(c2ccc(Cl)cc2)CC1)c1ccc(F)cc1,-16.8%
